Binding signal data for 39 sequences are collected here from publication PMC4081100, “A DNA-binding-site landscape and regulatory network analysis for NAC transcription factors in Arabidopsis thaliana”.

Sequence of GST-WRKY1(266-371) (Q9SI37 266-371): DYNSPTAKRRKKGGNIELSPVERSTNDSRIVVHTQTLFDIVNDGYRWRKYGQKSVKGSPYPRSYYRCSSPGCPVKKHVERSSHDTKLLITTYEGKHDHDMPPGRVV

The assay concerns the target GST-WRKY1(266-371) (Arabidopsis thaliana, UniProt Q9SI37 266-371). In words: universal protein binding microarray (PBM); transcription factors of Arabidopsis thaliana; high values mean tight binding. Conditions: protein: recombinant; tags: GST; dsDNA, one strand shown. Put shortly:
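For zinc-finger proteins, zinc acetate was added while GST-tagged NAC-domain, full-length or DNA-binding-domain proteins were induced in cells. Purification used glutathione–Sepharose 4B, and quantification used A280 or anti-GST western blot. Custom all-10-mer Agilent 4 × 180K arrays, made double-stranded by primer extension, each received a protein at 200 to 500 nM final in duplicate. Scoring covered gapped and ungapped 8-mers, with binding given as the normalised enrichment score (E-score).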
On to ATGCTGAC, for which the binding signal came out at 0.41 E-score.
Under AGGGTCAG stands 0.403 E-score; under ACGACCAG, 0.403 E-score; under CGATTGAC, 0.443 E-score.
Consider GTGGACCA, for which the binding signal was 0.418 E-score.
GGTCGTCA: the binding signal was found to be 0.41 E-score.
On to GCTGACCC, for which the binding signal worked out at 0.444 E-score.
As for TAGGGTCA, the figure is 0.42 E-score; as for CGGAGTCA, 0.405 E-score.
Turning to GCGGGTCA, the binding signal stood at 0.421 E-score.
For ATGGTCAG, the binding signal amounted to 0.421 E-score.
As for AGTCAGCG, the binding signal was 0.453 E-score.
As for GTCAGCGA, the figure is 0.43 E-score.
As for CAAGGTCA, the figure is 0.425 E-score; as for CAGTCAGC, 0.406 E-score.
Turning to GCTTGACC, the binding signal is 0.482 E-score.
As for AGTCAACC, the figure is 0.486 E-score.
In the case of CGCTGACC, the binding signal turned out to be 0.474 E-score.
Under GACTTTGA stands 0.432 E-score; under CGGTCTTC, 0.438 E-score.
For CTGACCGA, the binding signal worked out at 0.439 E-score.
On to GCTGGTCA, for which the binding signal turned out to be 0.452 E-score.
Regarding CGAGTCAA, the binding signal amounted to 0.477 E-score.
As for AGGTCGTC, the figure is 0.416 E-score.
On to GGTCAGAA, for which the binding signal was 0.444 E-score.
CAGGGTCA: the binding signal came out at 0.403 E-score.
With CGACGACC, the binding signal amounted to 0.439 E-score.
Take GACTGACC: the binding signal came to 0.42 E-score.
Under CAGGTCAA stands 0.484 E-score.
As to CCTGGTCA, the binding signal came out at 0.454 E-score.
Under CGGTCAAG stands 0.483 E-score.
On to GACGGTCA, for which the binding signal came to 0.462 E-score.
As for CGTCTGAC, the figure is 0.418 E-score.
As for ACCTTGAC, the binding signal turned out to be 0.472 E-score.
As for AACGGTCA, the figure is 0.435 E-score.
As for CTGACCAA, the figure is 0.427 E-score.
Under CCATTGAC stands 0.473 E-score; under AGTCGGTC, 0.403 E-score.
As for ATGACCGG, the binding signal was determined as 0.407 E-score.
